Source: PubChem (several laboratories)
An excerpt weighted towards active compounds, which were near 6.6% of everything screened.
BoNT A protease: blocks Botulinum neurotoxin A light chain protease | multiplex microsphere protease substrate cleavage, flow cytometry | inhibition, % at 10 µM | 0.17% of 360,000 active | AID 588499
GDH-TPI inh: counter-screen for M. tuberculosis FBA inhibitors: GDH-TPI coupled enzymes | inhibition, % at 4.8 µM | GDH-TPI coupled enzyme counterscreen, NADH absorbance | AID 588335 | 1.2% of 360,000 active; in the data active = inhibition above about 30%
Autofluor counter: counter-screen for toxin protease inhibitors: compound fluorescence. compound autofluorescence counterscreen, microsphere flow cytometry; stronger effect = higher value. fluorescence intensity (concentration not given with the values). 3.1% of 360,000 active. AID 624483; in the data active = fluorescence intensity above about 16000; inconclusive = no clear call, values can overlap the other calls
Anthrax LF prot: anthrax lethal factor protease inhibition | 0.12% of 360,000 active | inhibition, % at 10 µM | multiplex microsphere protease cleavage assay, LF
BoNT F protease: BoNT F light chain protease inhibition; Multiplex microsphere protease cleavage assay, flow cytometry; 0.22% of 360,000 active; inhibition, % at 10 µM; in the data active = inhibition above about 35%, passing the limit was not always enough; inconclusive = no clear call, values can overlap the other calls
Mtb FBA inh: Mtb fructose-bisphosphate aldolase inhibition. P9WQA3. purified M. tuberculosis FBA, fluorescence read-out. inhibition, % at 1 µM. 2.3% of 360,000 active; in the data active = inhibition above about 27%
Target sequence (P9WQA3 whole entry, looked up): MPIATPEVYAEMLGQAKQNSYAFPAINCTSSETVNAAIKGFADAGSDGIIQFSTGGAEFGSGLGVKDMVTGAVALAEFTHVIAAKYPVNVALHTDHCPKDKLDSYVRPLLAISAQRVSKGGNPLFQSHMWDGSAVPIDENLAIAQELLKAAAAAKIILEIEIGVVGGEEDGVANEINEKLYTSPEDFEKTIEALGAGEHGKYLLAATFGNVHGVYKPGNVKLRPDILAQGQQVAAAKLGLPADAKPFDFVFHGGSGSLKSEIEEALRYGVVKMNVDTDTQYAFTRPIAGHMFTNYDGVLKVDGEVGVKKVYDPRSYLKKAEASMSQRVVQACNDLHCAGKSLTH
Numbers stand for hits; - = inactive; ? = inconclusive; . = not tested or not shown; + = active, no number. Cut-off read from the data, not from the text of the source, unless noted: active = inhibition above about 30%; inconclusive = no clear call, values can overlap the other calls; inactive = below that.

SMILES | BoNT A protease | GDH-TPI inh | Autofluor counter | Anthrax LF prot | BoNT F protease | Mtb FBA inh
COc1ccc(-c2nnc(-c3cc4c(ccc5ccccc54)oc3=O)o2)cc1 | - | - | - | - | - | -
O=C(O)CC(C(=O)NC1CCCCC1)C1CCCO1 (configuration not stated) | - | - | 22137 | - | - | -
O=C(c1ccc(Cn2cc([N+](=O)[O-])cn2)o1)N1N=C(C(F)F)CC1(O)C(F)F (configuration not stated) | - | - | 22404 | - | - | -
COc1ccccc1C(=O)NC(C)C(c1cccs1)N1CCN(C)CC1 (configuration not stated) | - | - | 23363 | - | - | -
CCN(CC)S(=O)(=O)c1cc(C(=O)O)ccc1Cl | - | - | - | - | - | -
Clc1cccc(-c2nc(NCc3cccnc3)c3ccccc3n2)c1 | - | - | 17205 | - | - | -
CCOc1ccc(-c2cc(NC(=O)c3c(F)cccc3F)c(C(=O)O)s2)cc1 | - | 31.7 | - | - | - | -
CC(C)CCOc1cccc(OCC(=O)N(C)C2CCS(=O)(=O)C2)c1 (configuration not stated) | - | - | 16885 | - | - | -
CN(CCc1ccccc1)C(c1ccnc2ccccc12)c1nnnn1-c1ccc2c(c1)OCCO2 (configuration not stated) | - | . | - | - | - | .
CCN(Cc1ccccc1)c1ccc(/C=N/NS(=O)(=O)c2ccc(C)c([N+](=O)[O-])c2)cc1 | - | 32.1 | - | - | - | -
CCCC(=O)Nc1cc(-c2nn(C)c(=O)c3ccccc23)ccc1N1CCCCC1 | - | - | 16901 | - | - | -
OCCN1CCN(Cc2cccc(Oc3ccc(Cl)cc3)c2)CC1 | - | - | 20285 | - | - | -
CN(c1ccccc1C(=O)Nc1ccc(S(=O)(=O)N2CCCC2)cc1)S(C)(=O)=O | - | - | - | - | - | -
Cc1nn(-c2ccccc2)c2sc(C(=O)NC3CCCCC3)cc12 | - | - | - | - | - | -
O=C(NCc1cccnc1)c1ccccn1 | - | - | 22039 | - | - | -
CCCc1cc(=O)[nH]c(SCc2ccccc2Cl)n1 | - | - | 20635 | - | - | -
CCC(=O)Nc1cc(-c2nn(C)c(=O)c3ccccc23)ccc1OC | - | - | 21426 | - | - | -
Nc1cc(C(=O)OCC(=O)N2CCCC2)ccc1Cl | - | - | - | - | - | -
C=CCOc1ccccc1/C=C/C(=O)O | - | - | 22958 | - | - | -
CC(C)Oc1ccc(CNC(=O)Cn2ccc3cc(S(=O)(=O)N4CCCC4)ccc32)cc1 | - | - | - | - | - | -
CCOC(=O)CSC1=C(C#N)C(c2ccco2)C(C(=O)Nc2cccc(C(F)(F)F)c2)=C(C)N1 (configuration not stated) | - | - | 25424 | - | - | -
Cc1cccn2c(=O)c3cc(C(=O)NCc4ccco4)c(=N)n(C4CCCCC4)c3nc12 | - | - | - | - | - | 85
COc1cc(C(=O)OCC(=O)NCCC2=CCCCC2)cc(OC)c1OC | - | - | - | - | - | -
CCOC(=O)c1c(C)n(Cc2ccco2)c2ccc(OC)cc12 | - | - | - | - | - | -
COC(=O)c1ccc(COc2cc(O)c3c(c2)OC(C)(C)CC3=O)cc1 | - | - | - | - | - | -
SMILES | BoNT A protease | GDH-TPI inh | Autofluor counter | Anthrax LF prot | BoNT F protease | Mtb FBA inh
CCOc1ccccc1-c1nn2c(Cc3ccccc3)nnc2s1 | - | - | 19404 | - | - | -
CCCCN(CCCC)S(=O)(=O)c1ccc(NC(=O)Cc2cccs2)cc1 | - | - | 23090 | - | - | -
CC(=O)c1cccc(S(=O)(=O)N(Cc2cc3cc4c(cc3[nH]c2=O)OCCO4)CC2CCCO2)c1 (configuration not stated) | - | - | - | - | - | -
CC(C)(C)C(=O)Nc1cccc(-c2ncon2)c1 | - | - | - | - | ? | -
CCCN(CCC)C(=S)NC(=O)c1ccc(Cl)cc1Cl | - | - | 21981 | - | - | -
Cc1cc(=O)c2c(N(C)C)cccc2[nH]1 | - | - | - | - | - | +
CN1CCN(C2=CC3=CC(=C(C#N)C#N)CCC3CC2)CC1 (configuration not stated) | - | - | 17359 | - | - | -
COC(=O)COn1c(-n2nc(C)cc2C)nc2ccccc2c1=O | - | - | 22312 | - | - | -
O=C(c1cc(-c2ccccc2)on1)N1CCc2ccccc2C1 | - | - | - | - | - | -
C=C(C)CSc1nnc([C@@H](NC(=O)OC(C)(C)C)C(C)CC)o1 (some centres not stated) | ? | - | 20796 | - | - | -
O=c1oc2cc(O)ccc2cc1S(=O)(=O)c1ccccc1 | - | - | - | - | - | +
CN(C(=O)COc1ccc(Oc2ccccc2)cc1)C1CCS(=O)(=O)C1 (configuration not stated) | - | - | - | - | - | -
CC(C)N(Cc1nccn1C)C(=O)c1cc(COc2cccc(C(F)(F)F)c2)on1 | - | - | - | - | - | -
CCN=C1S/C(=C\c2cc(OCC)c(O)cc2Br)C(=O)N1CC | - | - | - | 30 | 72 | -
CC(C#N)(NC(=O)CN1CCN(S(=O)(=O)c2ccccc2C#N)CC1)C1CC1 (configuration not stated) | - | - | - | - | - | -
O=C(CCC(NC(=O)OCc1ccccc1)C(=O)OCC(=O)N1CCCCC1)OCC(=O)N1CCCCC1 (configuration not stated) | - | - | 21055 | - | - | -
COc1ccc(NC(=O)COC(=O)[C@@H](NC(=O)c2c(F)cccc2F)C(C)C)cc1 | - | - | - | - | - | -
S=C(c1ccc(-c2cccc(Cl)c2)o1)N1CCCCC1 | - | - | - | - | - | -
CCOC(=O)c1nn(-c2ccc(Br)cc2)cc1C(=O)c1cccc2ccccc12 | - | - | 20527 | - | - | -
Cc1cccc(NS(=O)(=O)c2cc3c(cc2C)NC(=O)CO3)c1 | - | - | - | - | - | -
COc1ccc(C2CCc3cc4c(cc3C2=NOC(C)=O)OCO4)cc1OC (configuration not stated) | - | - | - | - | - | -
O=C1c2ccccc2C(=O)N1CCc1csc(NNc2nc(CCN3C(=O)c4ccccc4C3=O)cs2)n1 | - | - | - | - | - | -
COc1ccc2oc3cc(NCCN(C)C)ccc3c(=O)c2c1 | - | . | - | - | - | +
COCCn1c(N)c(C#N)c2nc3ccccc3nc21 | - | - | - | - | - | 115.5
O=c1c2ccccc2oc2c1ccc1ccccc12 | - | - | - | - | - | 36.0
CCN(C(=O)c1ccco1)c1nnc(-c2cccnc2)s1 | - | - | - | - | - | -
CC(=O)c1ccc(NC(=O)N2C3CCC2CC(O)(c2cccnc2)C3)cc1 (configuration not stated) | - | - | - | - | - | -
CCN(CC(=O)Nc1c(F)cccc1F)C(=O)C1Cc2ccccc2CN1S(=O)(=O)CC (configuration not stated) | - | - | 16229 | - | - | -
CC(NC(=O)/C(C#N)=C/c1ccc(OCC(=O)O)cc1)c1ccccc1 (configuration not stated) | - | 37.1 | ? | - | ? | -
Cc1noc(C)c1CS(=O)(=O)c1ccc(Br)cc1 | - | - | - | - | - | -
